Experimental data from PubChem BioAssay.
Activity calls are given as the source filed them. Unless noted, how the calls were made is not given here.

Legend:
[1] = system: Wnt5a (protein binding on small-molecule microarray); test: Wnt5a binders on small-molecule microarray, primary screen, biophysical, 635/667 nm fluorescence (AID 1142); conditions: 635 nm fluorescence, higher = more signal;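 further: fluorescence read at 667 nm with signal to noise per printed feature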
[2] = cell viability in Huh7 cells, primary screen, cytotoxicity control for HCV replication inhibitor project, CellTiter-Glo luminescence, basal, 48 h (AID 1143); conditions: Huh7 HCV replicon, higher = more signal, called active from +8 up or from −8 down;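 further: Huh7 hepatoma cells carrying a hepatitis C replication reporter with no stimulus; test concentration not given here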
[3] = P. aeruginosa biofilm formation inhibitors, primary screen, PAO1 strain, BacTiter-Glo luminescence, LB-PBS (AID 1144); conditions: 12 h, higher = more signal
[4] = CREB reporter modulators without forskolin, primary screen, cell-based, PC12, CRE-LacZ reporter, unstimulated (AID 1145); conditions: no forskolin, luminescence, 4.5 h, higher = more signal, called active from +8 up or from −8 down
[5] = CREB reporter modulators under forskolin, primary screen, cell-based, PC12, CRE-LacZ reporter, forskolin-stimulated (AID 1146); conditions: luminescence, 4.5 h, higher = more signal, called active from +8 up or from −8 down;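 further: PC12 cells with 6xCRE LacZ reporter stimulated by forskolin 10 µM; beta-galactosidase reporter signal reflecting CREB driven transcription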
[6] = target: Streptavidin (Streptomyces avidinii) (UniProt P22629); test: streptavidin binders on small-molecule microarray, primary screen, artefact control for SMM compound annotation, biophysical, 635/667 nm fluorescence (AID 1147); conditions: streptavidin binding, higher = more signal;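 further: signal reflects streptavidin binding to arrayed compounds as a control protein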
[7] = small-molecule binders of probe aInhba, primary screen, biochemical, small-molecule microarray, 635/667 nm fluorescence (AID 1148); conditions: higher = more signal;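 further: score merges 667nm spot fluorescence with signal-to-noise for antibody binding to printed compounds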
Torsin-1A (Homo sapiens) [8] = target: Torsin-1A (Homo sapiens) (UniProt O14656); test: torsin A binders from cell lysate, primary screen, small-molecule microarray, wild-type, 635/667 nm (AID 1149); conditions: COS7 hTOR1A-WT lysate, 635 nm fluorescence, higher = more signal
Torsin-1A (Homo sapiens) [9] = target: Torsin-1A (Homo sapiens) (UniProt O14656); test: small-molecule binders of mutant TOR1A in lysate, primary screen, cell lysate, small-molecule microarray, COS7 lysate, 635/667 nm fluorescence (AID 1150); conditions: COS7 hTOR1A mutant lysate, 635 nm fluorescence, higher = more signal;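 further: score pools 667 nm emission and signal to noise measuring lysate protein binding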
[10] = system: Sonic hedgehog protein (Shh); test: small-molecule binders of Shh protein, primary screen, biochemical, small-molecule microarray, 635/667 nm fluorescence (AID 1151); conditions: small-molecule microarray binding, 635 nm fluorescence; higher = more signal;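 further: Shh protein binding to compounds spotted on small-molecule microarray slides; score combines spot fluorescence intensity with signal-to-noise across triplicate slides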

Sequence of Torsin-1A (Homo sapiens) (O14656 whole entry, looked up): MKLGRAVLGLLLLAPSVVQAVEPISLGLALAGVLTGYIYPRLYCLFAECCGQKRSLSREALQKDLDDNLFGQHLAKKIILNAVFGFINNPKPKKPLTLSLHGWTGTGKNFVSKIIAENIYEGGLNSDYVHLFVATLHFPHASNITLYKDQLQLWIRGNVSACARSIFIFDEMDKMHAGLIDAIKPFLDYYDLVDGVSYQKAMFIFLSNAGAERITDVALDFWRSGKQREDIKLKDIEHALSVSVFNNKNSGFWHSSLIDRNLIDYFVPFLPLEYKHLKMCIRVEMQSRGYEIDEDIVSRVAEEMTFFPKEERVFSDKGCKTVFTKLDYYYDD
Sequence of Streptavidin (Streptomyces avidinii) (P22629 whole entry, looked up): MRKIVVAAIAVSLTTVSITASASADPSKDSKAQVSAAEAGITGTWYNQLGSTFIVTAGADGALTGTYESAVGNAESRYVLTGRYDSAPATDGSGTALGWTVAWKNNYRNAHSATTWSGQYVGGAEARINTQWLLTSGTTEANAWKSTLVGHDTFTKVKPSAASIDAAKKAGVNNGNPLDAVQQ

SMILES | composite z-score [1] | z-score [2] | z-score [3] | z-score [4] | z-score [5] | composite z-score [6] | composite z-score [7] | composite z-score (Torsin-1A (Homo sapiens) [8]) | composite z-score (Torsin-1A (Homo sapiens) [9]) | composite z-score [10]
CC(C)(C)OC(=O)CC[C@@]1(C(=O)N2CCOCC2)N=C(c2ccc(OCCCO)cc2)O[C@@H]1c1ccccc1CN=[N+]=[N-] | 1.14 | -0.435 (inactive) | -0.202 (inactive) | 0.311 (inactive) | -0.0177 (inactive) | 1.05 | 0.529 | 0.401 | 2.23 | -0.33
O=C1c2ccccc2[C@](Cc2ccccc2I)(C(=O)NCCN2CCOCC2)[C@H](c2ccc(CO)cc2)N1Cc1ccccc1C(F)(F)F | 0.0104 | -3.41 (inactive) | 0.588 (inactive) | 0.0909 (inactive) | 0.655 (inactive) | 0.515 | -0.038 | 0.717 | 0.469 | 0.468
COc1ccc(C(=O)Nc2cccc(CN3C(=O)[C@]4(O[C@H](CC(=O)N(CCO)Cc5ccccc5)[C@@H]([Si](C)(C)c5ccc(OC)cc5)[C@@H]4C)c4ccccc43)c2)cc1 | 0.997 | -4.13 (inactive) | 0.172 (inactive) | 1.72 (inactive) | -1.33 (inactive) | 0.127 | -0.0131 | 0.0401 | 0.395 | 1.48
COC(=O)[C@@]1(Cc2ccc(F)cc2)[C@H]2c3cc(C(=O)N4CCCC4)n(CCSCCO)c3C[C@H]2CN1C(=O)c1ccccc1 | 0.0841 | -1.11 (inactive) | -0.375 (inactive) | 0.397 (inactive) | 1.13 (inactive) | -0.383 | -0.0477 | -0.319 | 0.301 | -0.697
COc1ccc(C(=O)Nc2ccc(CN3C(=O)[C@@]4(O[C@@H](CC(=O)N(CCO)Cc5ccccc5)[C@H]([Si](C)(C)c5ccc(OC)cc5)[C@H]4C)c4ccccc43)cc2)cc1 | 0.353 | -5.7 (inactive) | -0.376 (inactive) | -0.533 (inactive) | -0.0361 (inactive) | 0.675 | -0.179 | 0.438 | -0.0394 | 1.59
COC(=O)[C@@]1(Cc2ccc(F)cc2)[C@H]2c3cc(C(=O)N(C)C)n(Cc4cccc5ccccc45)c3C[C@H]2CN1C(=O)c1ccccc1 | 1.23 | -0.741 (inactive) | 0.529 (inactive) | 0.0075 (inactive) | 0.287 (inactive) | 0.0609 | 0.115 | 0.639 | 1.49 | -0.685
COCCCNC(=O)[C@]1(Cc2ccccc2CN=[N+]=[N-])N=C(c2ccc(OCCCO)cc2)O[C@@H]1c1ccccc1N=[N+]=[N-] | 0.693 | -4.12 (inactive) | 0.206 (inactive) | 2 (inactive) | -0.786 (inactive) | 0.437 | 0.4 | 0.637 | 0.557 | -0.448
COc1ccc([Si](C)(C)[C@@H]2[C@@H](CC(=O)N3Cc4ccccc4C[C@H]3CO)O[C@]3(C(=O)N(Cc4ccc(I)cc4)c4ccccc43)[C@H]2C)cc1 | 0.206 | -6.3 (inactive) | 0.199 (inactive) | -0.477 (inactive) | 0.0658 (inactive) | 0.143 | -0.101 | 0.211 | 0.204 | 1.94
CN(C)C(=O)[C@]1(CCS(=O)(=O)c2ccccc2)N=C(c2ccc(OCCCO)cc2)O[C@@H]1c1ccccc1CN=[N+]=[N-] | 0.485 | -0.915 (inactive) | -0.813 (inactive) | 0.0686 (inactive) | 0.236 (inactive) | 1.54 | -0.0332 | 0.408 | 0.927 | -0.405
CC(C)C[C@@H]1NC(=O)[C@@H]2C[C@H](C(=O)NCCCCCNC(=O)CS)[C@H](c3ccc(O)cc3)N2C1=O | -0.025 | -4.33 (inactive) | -0.455 (inactive) | -0.809 (inactive) | -0.661 (inactive) | -0.799 | -0.045 | 1.87 | 2.08 | 1.99
O=C1O[C@@H](c2ccccc2)[C@@H](c2ccccc2)N2[C@@H](c3ccccc3OCCO)[C@]3(C(=O)Nc4ccc(C#CC5(O)CCCCCC5)cc43)[C@@H](C(=O)N3CCCCCCC3)[C@H]12 | 2.35 | -5.6 (inactive) | -0.349 (inactive) | -0.168 (inactive) | 0.306 (inactive) | 2.41 | 2.16 | 3.29 | 3.08 | 2.06
CCOC(=O)C[C@H]1[C@H](OC(=O)c2ccccc2-c2ccccc2)[C@@H](NC(=O)CC(C)C)c2cc(OCCCO)ccc2N1C(=O)c1ccccc1 | 0.167 | -0.715 (inactive) | -0.829 (inactive) | 1.94 (inactive) | -0.103 (inactive) | -0.31 | -0.0178 | -0.278 | -0.161 | 1.51
CC(C)Cc1ccc(CN2CC[C@@H](NC(=O)c3ccccc3)C2)cc1 | -0.36 | -2.65 (inactive) | 0.241 (inactive) | 3.31 (inactive) | 0.603 (inactive) | -0.238 | -0.157 | 0.205 | 0.134 | -0.0199
N#Cc1ccc(NN2C(C(O)c3ccc(B(O)O)cc3)C=CC3CN(c4ccccc4)C(=O)C32)cc1 (stereo not given) | -0.465 | -0.0138 (inactive) | -0.454 (inactive) | -0.898 (inactive) | -0.758 (inactive) | 0.287 | -0.128 | -0.0754 | 0.103 | -0.944
CO[C@H]1O[C@H](CO)[C@@H](OC(=O)Nc2cccc(F)c2)[C@H](OC(=O)Nc2ccc3c(c2)OCO3)[C@@H]1OC(=O)Nc1ccc2c(c1)OCO2 | 0.22 | -3.26 (inactive) | 0.221 (inactive) | -0.207 (inactive) | -0.41 (inactive) | 0.438 | 0.0471 | 1.17 | 1.21 | 0.519
O=C1O[C@H](c2ccccc2)[C@H](c2ccccc2)N2[C@H]1[C@@H](C(=O)O)[C@]1(C(=O)Nc3ccccc31)[C@H]2c1ccc(OCCO)cc1 | -0.0515 | 0.234 (inactive) | -0.369 (inactive) | 0.739 (inactive) | 0.727 (inactive) | 1.08 | -0.0468 | 0.658 | -0.283 | 0.98
CN(C)CCCCCCNC(=O)[C@@H]1C[C@@H]2C(=O)N[C@@H](CCCC[N+](C)(C)C)C(=O)N2[C@@H]1c1cccc(OCCO)c1 | 0.144 | -0.966 (inactive) | -0.217 (inactive) | -0.805 (inactive) | -0.416 (inactive) | -0.3 | 0.0569 | 0.327 | -0.284 | -0.371
C=CCNC(=O)[C@@H]1[C@H]2C(=O)O[C@H](c3ccccc3)[C@H](c3ccccc3)N2[C@H](c2ccc(OCCO)cc2)[C@@]12C(=O)N(C(=O)OCCOC)c1ccccc12 | 0.538 | -1.32 (inactive) | -0.328 (inactive) | 0.712 (inactive) | -0.477 (inactive) | -0.154 | 0.138 | 0.72 | 0.281 | 0.957
O=C(NC1CC1)[C@@H]1c2ccccc2C(=O)N(C2CCCCC2)[C@H]1c1ccc(CO)cc1 | 0.0033 | -1.49 (inactive) | 0.446 (inactive) | -0.0259 (inactive) | -0.592 (inactive) | -0.104 | -0.221 | -0.164 | 0.324 | -0.118
CCOC(=O)C[C@H]1[C@H](OC(=O)c2cc3ccccc3oc2=O)[C@@H](NC(=O)c2ccc(-c3ccccc3)cc2)c2cc(OCCCO)ccc2N1C(=O)Cc1ccc(OC)cc1 | 0.391 | -0.346 (inactive) | -0.301 (inactive) | 0.666 (inactive) | 0.0179 (inactive) | 0.385 | -0.0095 | 0.195 | 0.775 | 0.989
COc1ccc(C(O)C2C=CC3C(=O)N(C)C(=O)C3N2Nc2ccccc2)cc1 (stereo not given) | -0.0927 | -2.05 (inactive) | -0.371 (inactive) | -0.143 (inactive) | 0.459 (inactive) | 1.41 | 0.195 | 0.271 | 0.994 | 0.011
C=CC[C@]1(C(=O)NCC(O)CO)N=C(c2ccc(OCCCO)cc2)O[C@H]1c1ccccc1CN=[N+]=[N-] (stereo not given in full) | 0.176 | -0.627 (inactive) | 0.381 (inactive) | 0.652 (inactive) | -0.163 (inactive) | 0.184 | 0.249 | 0.598 | 2.58 | -0.803
C=CCNC(=O)[C@H]1[C@@H]2C(=O)O[C@@H](c3ccccc3)[C@@H](c3ccccc3)N2[C@@H](c2ccc(OCCO)cc2)[C@]12C(=O)N(C(=O)OCCOC)c1ccc(C#CCNC(N)=O)cc12 | 0.0992 | -0.646 (inactive) | -1.36 (inactive) | -0.618 (inactive) | -0.779 (inactive) | 0.286 | -0.0313 | 0.668 | 0.83 | 0.984
[N-]=[N+]=Nc1ccccc1C[C@]1(C(N)=O)COC(c2ccc(OCCCO)cc2)=N1 | 0.131 | -3.62 (inactive) | -1.16 (inactive) | 1.33 (inactive) | -1.31 (inactive) | 0.559 | 0.285 | 0.517 | 1.21 | -0.567
CCCCC(=C=CC[C@H](O)c1cccc(OCCO)c1)C[C@H](O)c1cc(Cl)cc(Cl)c1O | 0.252 | -0.705 (inactive) | -0.915 (inactive) | 1.66 (inactive) | 0.0904 (inactive) | 0.428 | -0.0675 | 0.437 | 0.906 | 1.84
